Values joined by “and” are separate entries in the source; they are usually repeats but may differ in a detail not shown here. Identical values can stand only once. Results filed as inconclusive are left out. More than one record can exist for a structure, and the calls need not agree. Active and inactive are the calls of the source. How the source made its calls, unless noted: active means hit-call score of the fitted dose curve at least 0.9, where 1 is the maximum; inactive means score below 0.9.

The nature of assay [1]: ATG_TAL_CIS: Attagene CIS-FACTORIAL HepG2 Assay for human TAL Basal Promoter (AID 2282966).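 Further: background control endpoint measuring basal TAL promoter reporter mRNA not a specific factor.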 Particulars: HepG2 Attagene cis-factorial TAL promoter reporter; actives raise or lower the signal. The gist of the method: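 HepG2, transient MRTU transfection, 24 h compound exposure; RNA → oligo(dT) RT → PCR → 6-FAM primer extension → HpaI digest → CE fluorescence. Bidirectional curve fit vs DMSO. Background-control readout.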

Assay [2] is described as follows: ATG_TGFb_CIS: Attagene CIS-FACTORIAL HepG2 Assay for human Transforming Growth Factor (TGF) (AID 2282967). Particulars: HepG2 Attagene CIS TGFb reporter, mRNA transcription; actives raise or lower the signal. The gist of the method: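 After a 24-hour incubation with compound, transfected HepG2 cells were lysed for RNA; reporter cDNA was amplified, fluorescently end-labeled and separated by CE. DMSO served as baseline for bidirectional fits.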

Assay [3] can be described thus: ATG_VDRE_CIS: Attagene CIS-FACTORIAL HepG2 Assay for human Vitamin D Receptor Element (VDRE) (AID 2282968). Particulars: HepG2 VDRE cis-reporter transcription, actives raise or lower the signal. The gist of the method: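 Readout is VDRE-driven reporter mRNA reflecting endogenous factor activity in human HepG2 cells, sampled 24 h post-dose. Quantification used labelled RT-PCR products separated by capillary electrophoresis; bidirectional analysis relative to DMSO.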

Assay [4] concerns the target Nuclear receptor subfamily 1 group I member 3 (Homo sapiens) (UniProt Q14994). The experiment in a line: ATG_CAR_TRANS: Attagene TRANS-FACTORIAL HepG2 Assay for human Constitutive Androstane Receptor (CAR) (AID 2282969; active means hit-call score of the fitted dose curve at least 0.9, where 1 is the maximum;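 further: activators raise reporter mRNA above DMSO so AC50 marks induction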). The settings on record: HepG2 Attagene TRANS-FACTORIAL CAR reporter. The gist of the method:
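Signal is reporter mRNA induction relative to DMSO, measured 24 h after dosing by RT-PCR with fluorescent primer extension and capillary electrophoresis. Human HepG2 liver cells carried transiently transfected chimeric NR-Gal4/GAL4-UAS reporter constructs.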

Assay [5] concerns the target X-box-binding protein 1 (Homo sapiens) (UniProt P17861). The experiment in a line: ATG_Xbp1_CIS: Attagene CIS-FACTORIAL HepG2 Assay for human X-box Binding Protein 1 (XBP1) (AID 2282972). Particulars: HepG2 XBP1 cis-element reporter, Attagene multiplex; actives raise or lower the signal. The gist of the method:
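Changes in reporter transcript abundance, read by RT-PCR and capillary electrophoresis, reflect endogenous transcription factor activity. Transfected HepG2 cells received compound for 24 hours; DMSO defined baseline for bidirectional analysis.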

The nature of assay [6]: ATG_M_19_TRANS: Attagene TRANS-FACTORIAL HepG2 Assay for M19 Transcription Factor (Internal Marker) (AID 2282974; active means hit-call score of the fitted dose curve at least 0.9, where 1 is the maximum). The settings on record: HepG2 Attagene TRANS-FACTORIAL M19 internal marker reporter. The gist of the method: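 After transfection of HepG2 with GAL4-UAS-driven reporter constructs, cells are dosed for 24 h. Total RNA is reverse-transcribed, reporter sequences PCR-amplified and labelled, then HpaI-digested and sized by capillary electrophoresis.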

Assay [7] has as its target Steroid hormone receptor ERR1 (Homo sapiens) (UniProt P11474). The assay is described as follows: ATG_ERRa_TRANS: Attagene TRANS-FACTORIAL HepG2 Assay for human Estrogen-Related Receptor alpha (ERRa) (AID 2282971; active means hit-call score of the fitted dose curve at least 0.9, where 1 is the maximum). Particulars: HepG2 Attagene TRANS reporter, ERRa transactivation. The gist of the method:
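Transfected HepG2, 24 h dosing, ERRa-Gal4 chimera driving GAL4-UAS reporter. Readout: reporter mRNA via RT-PCR plus capillary electrophoresis (fluorescence). Positive direction vs DMSO control.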

Assay [8] addresses Androgen receptor (Homo sapiens) (UniProt P10275). The experiment in a line: ATG_AR_TRANS: Attagene TRANS-FACTORIAL HepG2 Assay for human Androgen Receptor (AR) (AID 2282973; active means hit-call score of the fitted dose curve at least 0.9, where 1 is the maximum). The settings on record: HepG2 Attagene TRANS-FACTORIAL AR reporter transcription. In short, it runs like this:
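Readout is reporter transcript abundance, quantified by fluorescent RT-PCR products separated on capillary electrophoresis. Human HepG2 liver cells carried transiently transfected NR-Gal4 chimera plus GAL4-UAS reporter constructs and were dosed for 24 h; activity scored upward versus DMSO.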

Assay [9] addresses Estrogen-related receptor gamma (Homo sapiens) (UniProt P62508). The assay is described as follows: ATG_ERRg_TRANS: Attagene TRANS-FACTORIAL HepG2 Assay for human Estrogen-Related Receptor gamma (ERRg) (AID 2282977; active means hit-call score of the fitted dose curve at least 0.9, where 1 is the maximum;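 further: hits increase reporter signal over DMSO so potencies reflect activators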). Particulars: HepG2 Attagene TRANS reporter, ERRg transactivation. In short, it runs like this:
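Induction of reporter transcripts through a chimeric NR-Gal4 protein is quantified in transfected human HepG2 liver cells after 24 h chemical exposure, using RT-PCR with capillary electrophoresis detection and DMSO as baseline.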

The nature of assay [10]: ATG_GAL4_TRANS: Attagene TRANS-FACTORIAL HepG2 Assay for GAL4 (Internal Marker) (AID 2282976; active means hit-call score of the fitted dose curve at least 0.9, where 1 is the maximum). The settings on record: HepG2 Attagene TRANS GAL4 internal marker reporter. The gist of the method:
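RT-PCR/capillary electrophoresis readout of reporter mRNA. HepG2, transient MRTU transfection (GAL4-UAS reporters), 24 h compound exposure. Background-control endpoint, positive direction vs DMSO baseline.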

Estrogen-related receptor gamma (Homo sapiens), sequence (P62508 whole entry, looked up, the tested form may be a part): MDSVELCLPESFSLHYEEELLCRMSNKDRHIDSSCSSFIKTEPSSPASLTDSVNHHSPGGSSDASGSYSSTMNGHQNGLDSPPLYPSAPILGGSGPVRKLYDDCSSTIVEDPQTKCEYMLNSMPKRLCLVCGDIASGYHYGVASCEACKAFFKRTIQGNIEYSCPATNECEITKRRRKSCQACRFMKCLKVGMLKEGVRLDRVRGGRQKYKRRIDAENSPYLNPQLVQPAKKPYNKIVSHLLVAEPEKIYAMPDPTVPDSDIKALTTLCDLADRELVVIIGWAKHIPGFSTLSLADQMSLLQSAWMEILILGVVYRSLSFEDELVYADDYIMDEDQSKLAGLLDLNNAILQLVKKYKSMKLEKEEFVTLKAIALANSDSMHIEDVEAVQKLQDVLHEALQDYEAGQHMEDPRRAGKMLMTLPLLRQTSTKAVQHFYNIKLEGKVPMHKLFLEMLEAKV
Steroid hormone receptor ERR1 (Homo sapiens), sequence (P11474 whole entry, looked up, the tested form may be a part): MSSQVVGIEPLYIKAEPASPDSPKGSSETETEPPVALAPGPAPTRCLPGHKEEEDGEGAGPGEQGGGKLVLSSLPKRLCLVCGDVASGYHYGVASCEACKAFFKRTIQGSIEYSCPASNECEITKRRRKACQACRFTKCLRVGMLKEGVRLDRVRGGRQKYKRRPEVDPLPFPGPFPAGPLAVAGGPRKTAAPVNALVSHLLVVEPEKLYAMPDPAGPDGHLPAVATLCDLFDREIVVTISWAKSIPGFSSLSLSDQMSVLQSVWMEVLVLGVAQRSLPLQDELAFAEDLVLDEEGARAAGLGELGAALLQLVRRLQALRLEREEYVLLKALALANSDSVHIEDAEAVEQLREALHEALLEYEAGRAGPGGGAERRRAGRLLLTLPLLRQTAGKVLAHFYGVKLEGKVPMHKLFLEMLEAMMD
Nuclear receptor subfamily 1 group I member 3 (Homo sapiens), sequence (Q14994 whole entry, looked up, the tested form may be a part): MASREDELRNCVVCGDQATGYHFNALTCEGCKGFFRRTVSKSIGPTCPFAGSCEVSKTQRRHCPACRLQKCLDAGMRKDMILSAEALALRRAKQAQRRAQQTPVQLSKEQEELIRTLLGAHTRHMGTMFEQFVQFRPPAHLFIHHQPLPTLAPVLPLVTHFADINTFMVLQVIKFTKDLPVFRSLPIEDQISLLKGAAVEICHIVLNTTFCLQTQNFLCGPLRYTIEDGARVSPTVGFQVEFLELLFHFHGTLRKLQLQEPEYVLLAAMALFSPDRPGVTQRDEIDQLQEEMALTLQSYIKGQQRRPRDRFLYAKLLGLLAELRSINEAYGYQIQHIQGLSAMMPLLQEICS
X-box-binding protein 1 (Homo sapiens), sequence (P17861 whole entry, looked up): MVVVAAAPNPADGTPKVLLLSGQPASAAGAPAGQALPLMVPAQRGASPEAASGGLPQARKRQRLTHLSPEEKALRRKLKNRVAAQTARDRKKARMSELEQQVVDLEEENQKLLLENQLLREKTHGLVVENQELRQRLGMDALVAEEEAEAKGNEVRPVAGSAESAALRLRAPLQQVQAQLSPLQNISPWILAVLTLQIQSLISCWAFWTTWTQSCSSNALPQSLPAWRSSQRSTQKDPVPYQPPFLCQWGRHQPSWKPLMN
Androgen receptor (Homo sapiens), sequence (P10275 whole entry, looked up, the tested form may be a part): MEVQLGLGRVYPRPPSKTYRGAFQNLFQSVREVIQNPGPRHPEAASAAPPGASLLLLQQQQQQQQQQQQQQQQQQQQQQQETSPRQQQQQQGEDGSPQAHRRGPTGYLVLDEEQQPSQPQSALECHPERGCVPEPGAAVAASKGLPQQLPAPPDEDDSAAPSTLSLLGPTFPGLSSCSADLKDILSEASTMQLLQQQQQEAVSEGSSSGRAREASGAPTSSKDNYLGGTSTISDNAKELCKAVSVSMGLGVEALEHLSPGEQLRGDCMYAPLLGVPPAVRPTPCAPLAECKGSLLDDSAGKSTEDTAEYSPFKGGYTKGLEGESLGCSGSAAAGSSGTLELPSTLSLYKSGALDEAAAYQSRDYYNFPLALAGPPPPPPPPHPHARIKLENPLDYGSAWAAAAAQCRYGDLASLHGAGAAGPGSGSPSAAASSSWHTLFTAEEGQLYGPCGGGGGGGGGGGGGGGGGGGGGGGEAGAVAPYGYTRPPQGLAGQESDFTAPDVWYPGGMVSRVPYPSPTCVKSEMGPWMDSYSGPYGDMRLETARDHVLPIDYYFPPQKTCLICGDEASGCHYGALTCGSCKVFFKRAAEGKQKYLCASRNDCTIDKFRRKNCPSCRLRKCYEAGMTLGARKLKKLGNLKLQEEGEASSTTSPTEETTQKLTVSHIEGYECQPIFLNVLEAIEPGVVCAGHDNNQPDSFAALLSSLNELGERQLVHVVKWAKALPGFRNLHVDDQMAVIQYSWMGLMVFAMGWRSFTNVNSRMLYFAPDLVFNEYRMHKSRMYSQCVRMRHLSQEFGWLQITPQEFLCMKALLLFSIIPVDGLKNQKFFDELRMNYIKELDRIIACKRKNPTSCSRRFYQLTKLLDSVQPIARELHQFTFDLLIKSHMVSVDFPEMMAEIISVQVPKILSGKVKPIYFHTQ

Consider `Oc1ccccc1Cl`, for which the molecule was called inactive in [1], in assay [2], in assay [3], in assay [4] and in assay [5].
On to `COC(=O)Nc1nc2ccccc2[nH]1`, for which the molecule was classed as inactive in [1], in assay [2], in assay [3], in assay [4], in [5] and in assay [6].
Take `Cc1ccc([N+](=O)[O-])cc1`: the call in [1], in assay [2], in assay [3], in assay [4] and in assay [5] was inactive.
Regarding `CCOC(=O)[C@]1(c2ccccc2)Oc2ccccc2[C@@H]1N`, the AC50 is 61.8 µM (active) in assay [1], 15.6 µM (active) in [2], 15.8 µM (active) in [3] and 41.9 µM (active) in assay [5]. For the same molecule, the result in assay [4] and in assay [6] was inactive.
As to `Nc1ccc(Cc2ccc(N)cc2)cc1`, the molecule was classed as inactive in assay [1], in assay [2], in assay [3], in assay [4], in assay [5] and in [6].
As for `CCNS(=O)(=O)C(F)(F)C(F)(F)C(F)(F)C(F)(F)C(F)(F)C(F)(F)C(F)(F)C(F)(F)F`, the call in assay [1], in assay [3], in assay [4], in [7], in assay [8] and in [6] was inactive. Moreover, the call in [9] was inactive. Also, the AC50 in [2] is 91.1 µM (active) and 44 µM (active) and 40.3 µM (active); in assay [3], 67.3 µM (active) and 25.7 µM (active); in [5], 73.3 µM (active) and 84.4 µM (active) and 31.5 µM (active).
As for `CCCSC(=O)N(CCC)CCC`, the molecule was called inactive in assay [1], in assay [2], in assay [3], in assay [4], in assay [5] and in assay [10].
As to `O=P(OCCCl)(OCCCl)OCCCl`, the result in [1], in assay [2], in assay [3], in assay [4], in [7] and in assay [5] was inactive. The molecule was classed as inactive in [6] and in [10].
As for `Nc1ccc(Cl)cc1N`, the result in assay [1], in assay [2], in assay [4], in assay [8] and in assay [10] was inactive. Further, the values for the AC50 in assay [3] and in assay [5] were 27.3 µM (active) and 21 µM (active), respectively.
As for `Nc1ccc([N+](=O)[O-])cc1`, the outcome in assay [1], in assay [2], in [3], in assay [4], in assay [7] and in assay [5] was inactive. The molecule was called inactive in assay [6].
For the molecule `CC(C)(OOC(C)(C)c1ccccc1)c1ccccc1`, the AC50 is 142 µM (active) in [1], 26.2 µM (active) in [3] and 62.5 µM (active) in assay [5]. The molecule was classed as inactive in assay [2], in assay [4] and in [8].
In the case of `OCCOCCO`, the molecule was classed as inactive in [1], in [2], in [3], in [4], in assay [5] and in assay [6].
Take `CNC(=O)Oc1cccc2c1OC(C)(C)C2`: the outcome in assay [1], in assay [2], in [3], in assay [4], in [5] and in [8] was inactive. The outcome in assay [6] was inactive.
In the case of `CC(C)(C)OOC(C)(C)CCC(C)(C)OOC(C)(C)C`, the molecule was classed as inactive in [1], in assay [2], in assay [3], in assay [4], in assay [7] and in assay [5]. Further, the molecule was called inactive in assay [9].
Turning to `ClC1=C(Cl)[C@]2(Cl)[C@H]3[C@H]([C@@H]4C=C[C@H]3C4)[C@@]1(Cl)C2(Cl)Cl`, the molecule was classed as inactive in assay [1], in assay [2], in [4] and in [6]. The results for the half-maximal activity concentration (AC50) in [3] and in assay [5] were 11.7 µM (active) and 33.4 µM (active), respectively.
Consider `CC(C)N(Cc1ccccc1)C(=O)C(C)(C)C`, for which the call in assay [1], in assay [2], in assay [3], in assay [4], in [5] and in [8] was inactive. Moreover, the result in assay [6] and in assay [10] was inactive.
Regarding `OCCCl`, the molecule was called inactive in [1], in assay [2], in assay [3], in assay [4], in assay [5] and in [10].
As to `Cc1cc(N=Nc2ccccc2C)ccc1N`, the molecule was classed as inactive in assay [1], in assay [2], in assay [4], in assay [7], in [8] and in [6]. For the same molecule, the call in [9] was inactive. Moreover, the AC50 in [3] is 22.9 µM (active); in [5], 19.3 µM (active).

Broadly, the AC50 is the midpoint of the concentration-response curve, whichever way the signal moves.

The record behind these values is PubChem BioAssay (EPA / NIEHS).
